Inconclusive results are not listed. Active and inactive are the calls of the source. Calls follow the shape of the dose curve; as a rule, active = well fitted inhibition curve with a large enough effect; inconclusive = small, poorly fitted or top-dose-only effect; inactive = flat fitted curve, though single readings scatter.
Target: Voltage-gated inwardly rectifying potassium channel KCNH2 (Homo sapiens) (UniProt Q12809)
Experiment: qHTS Assay for Small Molecule Inhibitors of the Human hERG Channel Activity (AID 588834);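 also: top concentration of the series differs between compounds; lower thallium flux fluorescence means stronger hERG block; nearly all actives have a fitted effect of over 50% in size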
In short: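 Thallium-flux (FluxOR) read-out on FDSS: fluorescence read 10 s before and 2 min after stimulation buffer. hERG-BacMam-transduced U2OS cells, compound exposure about 10 min. AC50 by standard Hill equation.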

Sequence of Voltage-gated inwardly rectifying potassium channel KCNH2 (Homo sapiens) (Q12809 whole entry, looked up): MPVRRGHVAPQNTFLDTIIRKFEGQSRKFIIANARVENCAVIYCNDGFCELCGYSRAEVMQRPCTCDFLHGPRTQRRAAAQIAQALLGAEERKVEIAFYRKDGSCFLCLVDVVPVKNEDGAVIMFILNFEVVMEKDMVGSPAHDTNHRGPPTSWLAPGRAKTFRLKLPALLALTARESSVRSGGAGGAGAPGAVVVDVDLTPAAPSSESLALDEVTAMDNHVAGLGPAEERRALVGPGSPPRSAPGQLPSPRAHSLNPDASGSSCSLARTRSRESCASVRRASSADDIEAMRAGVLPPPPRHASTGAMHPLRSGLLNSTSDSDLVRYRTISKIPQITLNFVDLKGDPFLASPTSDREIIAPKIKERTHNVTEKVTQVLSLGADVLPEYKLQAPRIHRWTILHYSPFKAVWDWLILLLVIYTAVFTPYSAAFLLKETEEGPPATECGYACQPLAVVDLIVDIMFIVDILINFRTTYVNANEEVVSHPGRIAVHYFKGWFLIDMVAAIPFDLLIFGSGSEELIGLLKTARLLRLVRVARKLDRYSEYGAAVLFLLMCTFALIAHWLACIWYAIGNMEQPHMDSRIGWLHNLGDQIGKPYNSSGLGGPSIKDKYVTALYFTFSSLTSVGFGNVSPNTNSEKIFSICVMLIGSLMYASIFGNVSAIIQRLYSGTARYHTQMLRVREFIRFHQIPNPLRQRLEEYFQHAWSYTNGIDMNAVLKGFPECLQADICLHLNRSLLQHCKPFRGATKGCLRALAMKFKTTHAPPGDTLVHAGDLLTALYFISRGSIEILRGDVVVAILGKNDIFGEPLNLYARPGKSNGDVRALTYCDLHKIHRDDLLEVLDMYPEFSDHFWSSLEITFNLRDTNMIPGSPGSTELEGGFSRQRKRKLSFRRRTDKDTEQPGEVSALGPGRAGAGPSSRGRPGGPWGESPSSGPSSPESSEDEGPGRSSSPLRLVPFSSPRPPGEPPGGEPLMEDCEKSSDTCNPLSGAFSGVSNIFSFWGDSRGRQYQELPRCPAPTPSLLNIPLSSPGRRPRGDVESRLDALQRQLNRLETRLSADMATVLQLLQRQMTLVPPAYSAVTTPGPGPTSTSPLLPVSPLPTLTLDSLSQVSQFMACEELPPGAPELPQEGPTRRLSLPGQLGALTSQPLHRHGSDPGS

Which outcome does the source give for `Cc1cc(O)c2c(c1)C(=O)c1cccc(O)c1C2=O` here?
The outcome was “inactive”.

`N=c1ccn2c(n1)O[C@H]1[C@@H](O)[C@@H](CO)O[C@H]12` was tested. Which outcome did it give?
Its outcome is “inactive”.

— PubChem BioAssay (NCATS)
